Reference: PubChem BioAssay (NCI)
The panel holds about 79,000 compounds, 15% with a hit somewhere; the sample as a whole holds those more often. Active and inactive are the calls of the source. No stated cut-off is given here; in the data, active means growth inhibition above about 70%; inactive means the rest.

Tests used:
[1] = NCI Yeast Anticancer Drug Screen. Data for the wt2 strain (AID 169);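 further: 0% = growth of vehicle-treated yeast cultures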; conditions: S. cerevisiae wt2 strain growth inhibition, stronger effect = higher value
Outline: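 Inhibition of yeast growth was determined after compound treatment, normalised to controls receiving only vehicle.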

[2] = NCI Yeast Anticancer Drug Screen. Data for the mlh1 strain (AID 171);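 further: 0% = growth of vehicle-treated control cultures of the same strain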; conditions: S. cerevisiae mlh1 strain growth inhibition, stronger effect = higher value
Outline: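 Vehicle-normalised growth inhibition of a repair- or checkpoint-altered yeast strain following compound treatment.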

[3] = NCI Yeast Anticancer Drug Screen. Data for the sgs1 strain (AID 173);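 further: 0% = growth of vehicle-only control cultures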; conditions: S. cerevisiae sgs1 mutant, stronger effect = higher value
Outline: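 Screen format: yeast with repair or checkpoint alterations, compound exposure, growth read relative to vehicle.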

[4] = NCI Yeast Anticancer Drug Screen. Data for the mlh1 rad18 strain (AID 175); conditions: S. cerevisiae mlh1 rad18 strain growth inhibition, stronger effect = higher value
Outline: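 Vehicle-treated cultures served as the reference for growth inhibition in a yeast strain carrying DNA damage repair alterations exposed to each compound.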

[5] = NCI Yeast Anticancer Drug Screen. Data for the rad18 strain (AID 177); conditions: S. cerevisiae rad18 mutant growth inhibition, stronger effect = higher value
Outline: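 Test articles were incubated with altered yeast defective in DNA damage repair. Results are given as inhibition of growth versus vehicle.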

[6] = NCI Yeast Anticancer Drug Screen. Data for the rad52 strain (AID 147);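 further: 0% = growth of vehicle-treated control cultures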; conditions: S. cerevisiae rad52 mutant growth inhibition, stronger effect = higher value
Outline: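 Vehicle-treated cultures served as the reference for growth inhibition of compound-exposed yeast bearing a DNA repair mutation.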

[7] = NCI Yeast Anticancer Drug Screen. Data for the wt1 strain (AID 149);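 further: 0% = growth of vehicle-treated wt1 cultures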; conditions: S. cerevisiae wt1 strain (SPY 50644) growth inhibition, stronger effect = higher value
Outline: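 Growth inhibition read against vehicle controls after compound exposure of the wt1 yeast strain.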

[8] = NCI Yeast Anticancer Drug Screen. Data for the rad50EPP+ strain (AID 151);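 further: 0% = growth of vehicle-treated control cultures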; conditions: S. cerevisiae rad50 mutant strain, stronger effect = higher value
Outline: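 In this screen, rad50EPP+ yeast were exposed to compounds. Growth inhibition was scored against vehicle-treated controls.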

[9] = NCI Yeast Anticancer Drug Screen. Data for the mgt1 strain (AID 153); conditions: S. cerevisiae mgt1 mutant growth inhibition, stronger effect = higher value
Outline: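 mgt1 strain exposed; growth vs vehicle control recorded as inhibition.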

[10] = NCI Yeast Anticancer Drug Screen. Data for the rad50 strain (AID 155);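 further: 0% = growth of vehicle-only cultures of the same strain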; conditions: S. cerevisiae rad50 strain growth inhibition, stronger effect = higher value
Outline: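 Readout: growth inhibition relative to vehicle-treated cultures. Compound exposure was carried out in a genetically defined yeast strain deficient in DNA damage repair.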

[11] = NCI Yeast Anticancer Drug Screen. Data for the mec2-1 strain (AID 157); conditions: S. cerevisiae mec2-1 strain, stronger effect = higher value
Outline: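 Vehicle-treated cultures served as reference for growth inhibition of compound-exposed mec2-1 yeast.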

[12] = NCI Yeast Anticancer Drug Screen. Data for the rad14 strain (AID 159);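 further: 0% = growth of vehicle-treated control cultures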; conditions: S. cerevisiae rad14 strain growth inhibition, stronger effect = higher value
Outline: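 Growth inhibition vs vehicle controls; genetically altered yeast strain (DNA damage repair defect) treated with test compounds.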

[13] = NCI Yeast Anticancer Drug Screen. Data for the sgs1 mgt1 strain (AID 161);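 further: 0% = growth of cultures given vehicle only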; conditions: S. cerevisiae sgs1 mgt1 strain, stronger effect = higher value
Outline: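 Mutant yeast exposed to compound; growth scored against vehicle-only wells.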

[14] = NCI Yeast Anticancer Drug Screen. Data for the CLN2oe strain (AID 163);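 further: 0% = growth of vehicle-only control cultures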; conditions: S. cerevisiae CLN2oe strain, stronger effect = higher value
Outline: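 Inhibition relative to vehicle-treated yeast is reported. Cells: strain with genetic alteration in cell-cycle control, grown with compound.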

[15] = NCI Yeast Anticancer Drug Screen. Data for the cln2 rad14 strain (AID 165);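 further: 0% = growth equal to vehicle treated cultures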; conditions: S. cerevisiae cln2 rad14 strain, stronger effect = higher value
Outline: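 Each compound was tested on cln2 rad14 yeast. Inhibition of growth was calculated against vehicle-exposed controls.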

[16] = NCI Yeast Anticancer Drug Screen. Data for the bub3 strain (AID 167); conditions: S. cerevisiae bub3 mutant strain, stronger effect = higher value
Outline: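 Readout: yeast growth inhibition, expressed relative to vehicle-only wells. The test organism is a mutant strain from a panel with lesions in DNA repair or checkpoint genes.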

[17] = at 5.0 µM (retest, dose inferred, filed as 0.5)
[18] = at 50.0 µM (retest, dose inferred, filed as 5.0)

Measured: growth inhibition

C/C1=C/C2OC(=O)C3(C)C2C(CC2(C)OC1=CC2=O)OC3(O)C(C)C (centres undefined)
active: [1]; at 33.0 µM 79% | [1]; at 100.0 µM 91% | [2]; at 100.0 µM 90% | [3]; at 33.0 µM 72% | [3]; at 100.0 µM 92%
inactive: [1]; at 1.2 µM 8% | [1]; at 3.7 µM 21% | [1]; at 11.0 µM 27% | [2]; at 1.2 µM 21% | [2]; at 3.7 µM 5% | [2]; at 11.0 µM 31% | [2]; at 33.0 µM 60% | [3]; at 1.2 µM 5% | [3]; at 3.7 µM -1% | [3]; at 11.0 µM 26% | [4]; [17] 24% | [4]; [18] 32% | [4]; at 50.0 µM -6.1% | [5]; at 1.2 µM -6% | [5]; at 3.7 µM -33% | [5]; at 11.0 µM -38% | [5]; at 33.0 µM -44% | [5]; at 100.0 µM -37%

Clc1nc(Cl)nc(Nc2cccc3ccccc23)n1
inactive: [6]; at 1.2 µM 13% | [6]; at 3.7 µM 32% | [6]; at 11.0 µM 64% | [7]; at 1.2 µM 6% | [7]; at 3.7 µM 14% | [7]; at 11.0 µM 36% | [8]; at 1.2 µM 21% | [8]; at 3.7 µM 50% | [8]; at 11.0 µM 49% | [9]; at 1.2 µM 18% | [9]; at 3.7 µM 26% | [9]; at 11.0 µM 54% | [10]; at 1.2 µM 4% | [10]; at 3.7 µM 21% | [10]; [17] 29% | [10]; at 11.0 µM 52% | [11]; at 1.2 µM 23% | [11]; at 3.7 µM 42% | [11]; [17] 10% | [11]; at 11.0 µM 58% | [12]; at 1.2 µM -4% | [12]; at 3.7 µM 15% | [12]; at 11.0 µM 48% | [13]; [17] 19% | [13]; [18] 39% | [14]; at 1.2 µM 26% | [14]; at 3.7 µM 31% | [14]; at 11.0 µM 51% | [15]; [17] 44% | [16]; at 1.2 µM 33% | [16]; at 3.7 µM 45% | [16]; [17] 64% | [1]; at 1.2 µM -12% | [1]; at 3.7 µM 15% | [1]; at 11.0 µM 51% | [2]; at 1.2 µM 27% | [2]; at 3.7 µM 51% | [4]; [17] 69% | [5]; at 1.2 µM 11% | [5]; at 3.7 µM 14% | [5]; at 11.0 µM 50%
active: [6]; at 33.0 µM 93% | [6]; at 100.0 µM 98% | [7]; at 33.0 µM 88% | [7]; at 100.0 µM 98% | [8]; at 33.0 µM 85% | [8]; at 100.0 µM 95% | [9]; at 33.0 µM 95% | [9]; at 100.0 µM 98% | [10]; at 33.0 µM 93% | [10]; [18] 92% | [10]; at 50.0 µM 86.9% | [10]; at 100.0 µM 97% | [11]; at 33.0 µM 97% | [11]; [18] 96% | [11]; at 50.0 µM 90% | [11]; at 100.0 µM 98% | [12]; at 33.0 µM 95% | [12]; at 100.0 µM 98% | [13]; at 50.0 µM 86.7% | [14]; at 33.0 µM 94% | [14]; at 100.0 µM 99% | [15]; [18] 95% | [15]; at 50.0 µM 71.4% | [16]; at 11.0 µM 80% | [16]; at 33.0 µM 96% | [16]; [18] 97% | [16]; at 50.0 µM 86.2% | [16]; at 100.0 µM 99% | [1]; at 33.0 µM 93% | [1]; at 100.0 µM 98% | [2]; at 11.0 µM 85% | [2]; at 33.0 µM 97% | [2]; at 100.0 µM 98% | [4]; [18] 94% | [4]; at 50.0 µM 80.3% | [5]; at 33.0 µM 91% | [5]; at 100.0 µM 98%

CC1C(c2ccccc2)SC(=N)N1C (centres undefined)
inactive: [6]; at 1.2 µM -1% | [6]; at 3.7 µM -3% | [6]; at 11.0 µM -2% | [6]; at 33.0 µM -1% | [6]; at 100.0 µM -4% | [7]; at 1.2 µM -1% | [7]; at 3.7 µM -1% | [7]; at 11.0 µM -2% | [7]; at 33.0 µM -1% | [7]; at 100.0 µM -1% | [8]; at 1.2 µM -2% | [8]; at 3.7 µM -2% | [8]; at 11.0 µM -2% | [8]; at 33.0 µM 0% | [8]; at 100.0 µM -1% | [9]; at 1.2 µM -1% | [9]; at 3.7 µM 0% | [9]; at 11.0 µM 0% | [9]; at 33.0 µM -1% | [9]; at 100.0 µM -1% | [10]; at 1.2 µM -2% | [10]; at 3.7 µM -46% | [10]; [17] 0% | [10]; at 11.0 µM -55% | [10]; at 33.0 µM -4% | [10]; [18] 51% | [10]; at 50.0 µM -19.9% | [10]; at 100.0 µM -4% | [11]; at 1.2 µM 0% | [11]; at 3.7 µM -1% | [11]; [17] 6% | [11]; at 11.0 µM -1% | [11]; at 33.0 µM -1% | [11]; [18] 46% | [11]; at 50.0 µM -5.6% | [11]; at 100.0 µM -1% | [12]; at 1.2 µM 1% | [12]; at 3.7 µM 2% | [12]; at 11.0 µM 2% | [12]; at 33.0 µM 3% | [12]; at 100.0 µM 2% | [13]; [17] 12% | [13]; [18] 54% | [13]; at 50.0 µM -5.35% | [14]; at 1.2 µM 4% | [14]; at 3.7 µM 1% | [14]; at 11.0 µM 4% | [14]; at 33.0 µM 4% | [14]; at 100.0 µM -2% | [15]; [17] 1% | [15]; [18] 56% | [15]; at 50.0 µM 23.4% | [16]; at 1.2 µM -3% | [16]; at 3.7 µM -2% | [16]; [17] -2% | [16]; at 11.0 µM -3% | [16]; at 33.0 µM -3% | [16]; [18] -7% | [16]; at 50.0 µM -4.4% | [16]; at 100.0 µM 0% | [1]; at 1.2 µM 1% | [1]; at 3.7 µM 8% | [1]; at 11.0 µM 0% | [1]; at 33.0 µM 0% | [1]; at 100.0 µM 0% | [2]; at 1.2 µM -1% | [2]; at 3.7 µM -2% | [2]; at 11.0 µM 0% | [2]; at 33.0 µM -1% | [2]; at 100.0 µM -1% | [3]; at 1.2 µM -1% | [3]; at 3.7 µM 0% | [3]; at 11.0 µM 1% | [3]; at 33.0 µM 1% | [3]; at 100.0 µM 0% | [4]; [17] 6% | [4]; [18] 52% | [4]; at 50.0 µM -18.4% | [5]; at 1.2 µM -1% | [5]; at 3.7 µM 1% | [5]; at 11.0 µM -2% | [5]; at 33.0 µM -3% | [5]; at 100.0 µM -4%
